Assay outcomes as filed in PubChem BioAssay.
FMDV antiviral: High Throughput Screening for Foot and Mouth Disease Virus Antivirals | FMDV antiviral cell-based qHTS | Potency, µM (titrated, usually from 57.9 µM), for inactives: at the highest dose activity change, negative = inhibition, most hits filed as inhibitors | 410,000 compounds, 1.2% hits | AID 1159524, 2015; calls by dose curve; tested in HEK293T cells; further: read-out not given here; nearly all actives have a fitted effect of over 45% in size
Sm TGR inh: qHTS Assay for the Inhibitors of Schistosoma Mansoni Peroxiredoxins | purified TGR, DTNB reduction, TNB absorbance 405 nm | AID 485364, 2010 | Potency, µM (highest dose often 114 µM), for inactives: at the top dose activity change, negative = inhibition, actives largely listed as inhibitors | 360,000 compounds, 3% hits | Schistosoma mansoni thioredoxin glutathione reductase (TGR), Q962Y6; further: nearly all actives have a fitted effect of over 60% in size
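TGR 20 nM + NADPH 100 uM (dispensed conc.), cpd preinc 15 min RT; start with NADPH (500 uM addition) then DTNB (15 mM addition). Kinetic TNB absorbance, 405 nm filter. Four-parameter Hill fit across titration.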
RE007 growth inh: qHTS Assay for Inhibitors of the HIV-1 protein Vpr. S. pombe RE007 Vpr strain, BacTiter-Glo ATP luminescence, 24 h. Potency, µM (series often up to 92.2 µM), for the others: at the top dose activity change, negative = less growth, hits mostly inhibitors. 360,000 compounds, 0.21% hits; active means well fitted falling curve with a large enough effect; inconclusive means small, poorly fitted or top-dose-only effect; inactive means no such curve, though single readings can be large or run the other way; further: nearly all actives have a fitted effect of over 50% in size
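Fission yeast RE007 carrying one integrated HIV-1 vpr copy, seeded at OD 0.01 in PMG+AL medium with 23 nL pinned compound. Grown 24 h at 30 degrees; viability read by BacTiter-Glo luminescence after 5 min.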
Tb PYK inh: qHTS of Trypanosoma Brucei Inhibitors; pyruvate kinase (Trypanosoma brucei), Q57TT1; TbPYK enzyme, Kinase-Glo Plus ATP luminescence, 45 min; Potency, µM (series often up to 76.8 µM), without a hit: at the highest dose activity, negative = inhibition, usual class: inhibitors; 410,000 compounds, 0.12% hits; AID 624173, 2012; further: nearly all actives have a fitted effect of over 50% in size
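Assay buffer: 50 mM TEA pH 7.2, 100 mM KCl, 10 mM MgCl2, 0.05% BSA, 0.01% Tween-20. Pyruvate kinase from T. brucei plus substrate met compound, then ADP (130 uM final). Luminescence was read post 45 min RT.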
An asterisk follows results filed as active; ? = inconclusive; nt = not tested or not shown. In the library only some 3.7% were active in any assay of this set; here they are far more common. Unless noted, the call rests on the fitted dose curve; in most records, active means well fitted curve in the direction sought with a large enough effect; inconclusive means small, poorly fitted or top-dose-only effect, or another doubt; inactive means no such curve, though single readings can be large; an effect the other way counts as inactive or inconclusive. On the % scale 0 is the no-effect control and ±100 the full control effect; potency means the concentration at half of the fitted maximal effect.

SMILES	FMDV antiviral	Sm TGR inh	RE007 growth inh	Tb PYK inh
CC(=O)c1ccc(S(=O)(=O)Nc2ccc(C(=O)NCC(c3cccs3)N3CCOCC3)cc2)cc1 (configuration not stated)	-14%	14µM*	-12%	-3%
CCS(=O)(=O)c1ncc(N(Cc2ccco2)Cc2ccccc2F)c(C(=O)Nc2cccc(Cl)c2)n1	-10%	4%	nt	-2%
COc1cccc(OCCn2c(-c3ccc(Cl)cc3)nc3ccccc3c2=O)c1	-10%	4%	nt	1%
CC(=O)c1ccc(NC(=S)Nc2ccc(Br)c(Cl)c2)cc1	-7%	22µM*	2%	-3%
CC(=O)NC(c1ccc(C)cc1)c1cc(Cl)c2cccnc2c1O (configuration not stated)	-19%	-7%	-18%	-4%
CN(C(=O)COC(=O)c1nc(Cl)c(Cl)c(Cl)c1Cl)C1CCS(=O)(=O)C1 (configuration not stated)	16µM*	35µM*	-7%	3%
Cc1ccc(C)c(NC(=O)CN2C(=O)CSc3nc(C)cc(C)c32)c1	-12%	0%	nt	0%
CCOC(=O)CNC(=O)Nc1cc(C(=O)NCc2ccccc2OC)ccc1N1CCCC1	-15%	-1%	nt	0%
CCOC(=O)CSC1=NC(=O)CS1	-18%	32µM*	-22%	-6%
CCC(=O)N1CCc2cc(Br)cc(S(=O)(=O)CCC(=O)NCCc3ccccc3Cl)c21	-20%	-32%	nt	0%
Cc1cc(C)nc(SCc2ccc(C(=O)N/N=C/c3ccc(C(=O)O)cc3)cc2)n1	-4%	8%	9%	1%
CSc1ccc(-c2ccc3c(c2)CC(CNC(=O)Cn2nc(C)nc2C)O3)cc1 (configuration not stated)	-8%	nt	nt	nt
COc1ccc(N2CCN(C(=O)CCCN3C(=O)c4cccc5cccc(c45)C3=O)CC2)cc1	?	-4%	4%	2%
Cc1cc2n(n1)CCCN2C(=O)Nc1ccc(F)c(Cl)c1	2%	8%	nt	3%
c1ccc(Cc2noc(CN3CCCN(C4Cc5ccccc5C4)CC3)n2)cc1	-4%	25µM*	-6%	9%
CC(=C\C(=O)O)/C(=C/c1ccc(C)o1)C(=O)O	-5%	32µM*	-6%	-2%
CCCCNc1c(-c2cccc(-c3ccc(OC)cc3)c2)nc2ccc(C)cn12	28µM*	0%	?	0%
O=C(CSc1nc2c([nH]c3ccccc32)c(=O)n1-c1ccc(F)cc1)NC1CCCCC1	-26%	-1%	nt	-3%
Cc1ccccc1C1=CCN(c2ncc(NC(=O)c3ccc(Cl)cc3)cc2C(=O)O)CC1	-10%	40µM*	nt	5%
CCOC(=O)C(=O)C1=C(N2CCOCC2)/C(=C\c2cccc([N+](=O)[O-])c2)CC1	-15%	40µM*	-13%	2%
COc1cc(OC)cc(-c2cc3nc(C)c(CCC(=O)O)c(C)n3n2)c1	1.4µM*	0%	-5%	-2%
COC(=O)c1sc(NC(=O)c2cc(-c3ccccc3)nc3ccccc23)c(C#N)c1C	3.2µM*	-10%	5%	?
CCOc1ccc(CN(C(=O)/C=C/c2ccco2)C2CCS(=O)(=O)C2)cc1 (configuration not stated)	-14%	4.5µM*	12%	-11%
O=C(C[n+]1cn(C(F)F)c2ccccc21)c1ccc(OC(F)F)cc1	38%	7.1µM*	0%	0%
CC(=O)n1cc([C@H]2C=C(C(=O)N3CCN(Cc4ccc5c(c4)OCO5)CC3)O[C@@H](OCc3ccc(CO)cc3)C2)c2ccccc21	?	-11%	-1%	3%
SMILES	FMDV antiviral	Sm TGR inh	RE007 growth inh	Tb PYK inh
CCCC(O)(CCC)C(=O)NN(C(=O)OC)c1ccccc1	?	46%	1%	3%
Cc1ccc(C)c(N2CCN(C(=O)c3cnn(-c4ccccc4Cl)c3C3CCN(C(=O)OC(C)(C)C)CC3)CC2)c1	?	1%	nt	-2%
O=C(OCn1ncc(Br)c(Br)c1=O)c1ccc(F)cc1	14µM*	2µM*	?	-1%
COC(=O)C1=C(C(=O)OC)C(c2cc(Cl)ccc2O)c2sc(=O)[nH]c2S1 (configuration not stated)	1%	40µM*	-13%	-20%
CCCCOc1ccc(Nc2cc(Cl)ccc2C(=O)O)cn1	-15%	-16%	28µM*	7%
O=S(=O)(Cc1ccccc1)c1cnc2ccccc2n1	11µM*	-27%	-29%	-12%
Nc1cc(-c2ccco2)no1	10%	28µM*	-14%	-7%
CCOC(=O)C1=CC(=C2C(=O)N(CC)C(=S)N(CC)C2=O)c2ccccc2O1	-2%	25µM*	-8%	-18%
CCCCCCCCCCOC(=O)Cn1c(COc2ccccc2)[n+](C)c2ccccc21	35µM*	19%	nt	0%
Cc1c(C(=O)NCCC2=CCCCC2)oc2ccc(S(=O)(=O)N3CCOCC3)cc12	14µM*	0%	0%	-1%
COc1cccc(CNC(=O)c2c(OC)cc(=O)n3c2CCN(C(=O)c2cc(C)ccc2C)CC3)c1	18%	nt	nt	nt
O=C(c1ccco1)N1CCc2ccccc21	61%	2%	14%	-3%
O=C(COCc1cc(-c2ccc(F)cc2)on1)Nc1cccc(C(F)(F)F)c1	-8%	11%	nt	5%
COc1ccccc1C1CN(CCNC(=O)c2cnsn2)Cc2ccccc2O1 (configuration not stated)	9%	nt	nt	nt
Cc1nc(N2CCCC2)c2c(C(=O)Nc3cccc(Cl)c3C)c(C)oc2n1	-7%	2%	nt	6%
CCCCN(CC)Cc1c(O)ccc2c(-c3ccccc3)cc(=O)oc12	-19%	50µM*	-2%	7%
Cc1c(C(=O)Nc2ccc3c(c2)OCCO3)sc2nc(-c3ccccc3)cn12	16µM*	-1%	9%	0%
Cc1noc(/C=C/c2ccco2)c1S(=O)(=O)N1CCC(C(=O)N2c3ccccc3CC2C)CC1 (configuration not stated)	-5%	40µM*	-24%	-2%
COC(=O)C1=C(C(=O)OC)C2OC1c1cc3ccccc3cc12	28µM*	nt	35µM*	28µM*
CCn1c2ccccc2c2cc(N)ccc21	-17%	4%	-24%	-19%
